# According to PMC11062922 (Nature Chemical Biology, 2023):
# Where two headings read alike, the source gives them in different places.
# Tests used:
# Parameters in all cases: species or system human, MV4-11 + K-562 + COLO205 + SK-N-BE2 + OVCAR-8
# CDK7 = conditions: read-out: apparent Kd, compound concentrations: 100 nM and 1000 nM (sheet 'Samples'), n = 1
# LATS1 = conditions: read-out: apparent Kd, compound concentrations: 100 nM and 1000 nM (sheet 'Samples'), n = 1
# MARK3 = conditions: read-out: apparent Kd, n = 1
# MARK4 = conditions: read-out: apparent Kd, compound concentrations: 100 nM and 1000 nM (sheet 'Samples'), n = 1
# PKN1 = conditions: read-out: apparent Kd, compound concentrations: 100 nM and 1000 nM (sheet 'Samples'), n = 1
# PKN3 = conditions: read-out: apparent Kd, compound concentrations: 100 nM and 1000 nM (sheet 'Samples'), n = 1
# PLK4 = conditions: read-out: apparent Kd, compound concentrations: 100 nM and 1000 nM (sheet 'Samples'), n = 1
# PRKAG1 = conditions: read-out: apparent Kd, compound concentrations: 100 nM and 1000 nM (sheet 'Samples'), n = 1
# PRKCD = conditions: read-out: apparent Kd, compound concentrations: 100 nM and 1000 nM (sheet 'Samples'), n = 1
# PRKD3 = conditions: read-out: apparent Kd, n = 1
# PTK2B = conditions: read-out: apparent Kd, compound concentrations: 100 nM and 1000 nM (sheet 'Samples'), n = 1
# PTK2 = conditions: read-out: apparent Kd, compound concentrations: 100 nM and 1000 nM (sheet 'Samples'), n = 1
# RPS6KA6 = conditions: read-out: apparent Kd, compound concentrations: 100 nM and 1000 nM (sheet 'Samples'), n = 1
# SIK2 = conditions: read-out: apparent Kd, compound concentrations: 100 nM and 1000 nM (sheet 'Samples'), n = 1
# ADCK1 = conditions: read-out: apparent Kd, compound concentrations: 100 nM and 1000 nM (sheet 'Samples'), n = 1
# CDK16 = conditions: read-out: apparent Kd; compound concentrations: 100 nM and 1000 nM (sheet 'Samples'), CATDS: 4.4691246534882996E-3; n = 1
# CDK17 = conditions: read-out: apparent Kd; compound concentrations: 100 nM and 1000 nM (sheet 'Samples'), CATDS: 5.1710144175889199E-3; n = 1
# MAPK9 = conditions: read-out: apparent Kd, n = 1
# RIOK2 = conditions: read-out: apparent Kd, n = 1
# STK4 = conditions: read-out: apparent Kd, n = 1
# [1] = compound concentrations:100 nM and 1000 nM (sheet 'Samples')
smiles,measurement,setting,value
O=C1N=C(NCCc2ccc(Cl)cc2)S/C1=C\c1ccc2ncccc2c1 [RO4498479-000],potency estimated from few doses,CDK7; CATDS: 2.4350372788697498E-2,119 nM
same,potency estimated from few doses,LATS1; CATDS: 9.9630845977556094E-3,560 nM
same,potency estimated from few doses,"MARK3; compound concentrations: 100 nM and 1000 nM (sheet 'Samples'), CATDS: 8.4864305198955707E-3",848 nM
same,potency estimated from few doses,MARK4; CATDS: 9.5723230975851108E-3,617 nM
same,potency estimated from few doses,PKN1; CATDS: 9.0371010763674806E-3,713 nM
same,potency estimated from few doses,PKN3; CATDS: 1.12150497096419E-2,431 nM
same,potency estimated from few doses,PLK4; CATDS: 1.52584065926915E-2,242 nM
same,potency estimated from few doses,PRKAG1; CATDS: 1.32160889121976E-2,312 nM
same,potency estimated from few doses,PRKCD; CATDS: 7.1591971083295198E-3,1490 nM
same,potency estimated from few doses,"PRKD3; compound concentrations: 100 nM and 1000 nM (sheet 'Samples'), CATDS: 8.1476846710640503E-3",956 nM
same,potency estimated from few doses,PTK2B; CATDS: 1.6323674836543501E-2,216 nM
same,potency estimated from few doses,PTK2; CATDS: 1.5270520713179201E-2,242 nM
same,potency estimated from few doses,RPS6KA6; CATDS: 1.4642324519722799E-2,260 nM
same,potency estimated from few doses,SIK2; CATDS: 1.14849273453617E-2,410 nM
CN(c1ccc(NC(=O)N2CCN(CCCN3CCOCC3)CC2)cc1)c1ccnc(Nc2ccc(CS(C)(=O)=O)cc2)n1.Cl [GW830899A],potency estimated from few doses,ADCK1; CATDS: 2.5462418576412099E-2,867 nM
same,potency estimated from few doses,CDK7; CATDS: 3.2126813899460802E-2,560 nM
same,potency estimated from few doses,"MARK3; compound concentrations: 100 nM and 1000 nM (sheet 'Samples'), CATDS: 1.9647586530532599E-2",1610 nM
same,potency estimated from few doses,MARK4; CATDS: 2.1363637318540001E-2,1290 nM
same,potency estimated from few doses,PKN3; CATDS: 1.8045605554117099E-2,2080 nM
same,potency estimated from few doses,PRKAG1; CATDS: 2.3560969184091798E-2,1020 nM
same,potency estimated from few doses,PTK2; CATDS: 2.9725199889124199E-2,643 nM
same,potency estimated from few doses,SIK2; CATDS: 2.0988983059189802E-2,1350 nM
Cn1ncc2c(N)ncnc21 [SKF-18267],potency estimated from few doses,ADCK1; CATDS: 5.0791005267813499E-3,789 nM
same,potency estimated from few doses,CDK16,1030 nM
same,potency estimated from few doses,CDK17,762 nM
same,potency estimated from few doses,CDK7; CATDS: 5.5514862333248096E-3,667 nM
same,potency estimated from few doses,LATS1; CATDS: 3.8471015452543802E-3,1480 nM
same,potency estimated from few doses,"MAPK9; compound concentrations: 100 nM and 1000 nM (sheet 'Samples'), CATDS: 4.8352586021379899E-3",871 nM
same,potency estimated from few doses,"MARK3; compound concentrations: 100 nM and 1000 nM (sheet 'Samples'), CATDS: 3.4367127016050499E-3",2060 nM
same,potency estimated from few doses,MARK4; CATDS: 3.8950662850455102E-3,1430 nM
same,potency estimated from few doses,PKN1; CATDS: 4.0652178532190096E-3,1280 nM
same,potency estimated from few doses,PLK4; CATDS: 4.9790098691835901E-3,821 nM
same,potency estimated from few doses,PRKAG1; CATDS: 6.4543335305036397E-3,512 nM
same,potency estimated from few doses,PRKCD; CATDS: 3.5352355938645099E-3,1880 nM
same,potency estimated from few doses,"PRKD3; compound concentrations: 100 nM and 1000 nM (sheet 'Samples'), CATDS: 4.0252223893410396E-3",1320 nM
same,potency estimated from few doses,PTK2B; CATDS: 7.2672167282142302E-3,423 nM
same,potency estimated from few doses,PTK2; CATDS: 4.9483549300151902E-3,831 nM
same,potency estimated from few doses,"RIOK2; compound concentrations: 100 nM and 1000 nM (sheet 'Samples'), CATDS: 5.3875103826164002E-3",705 nM
same,potency estimated from few doses,RPS6KA6; CATDS: 7.1387563408407901E-3,435 nM
same,potency estimated from few doses,SIK2; CATDS: 4.9685571215498103E-3,824 nM
same,potency estimated from few doses,"STK4; compound concentrations: 100 nM and 1000 nM (sheet 'Samples'), CATDS: 4.4233826553232904E-3",1050 nM
COc1cccc2c(-c3ccncc3)c(-c3ccc(F)cc3)nn12 [GW468513X],potency estimated from few doses,"MAPK9; compound concentrations: 100 nM and 1000 nM (sheet 'Samples'), CATDS: 6.8874136988771595E-2",218 nM
same,potency estimated from few doses,PKN3; CATDS: 5.3563953975551901E-2,427 nM
CCn1c(-c2nonc2N)nc2c(-c3ccccc3)ncc(OCCCN)c21.CCn1c(-c2nonc2N)nc2c(-c3ccccc3)ncc(OCCCN)c21.O=C(O)C(F)(F)F.O=C(O)C(F)(F)F [GSK260205A],potency estimated from few doses,LATS1; CATDS: 3.5695697906411097E-2,734 nM
same,potency estimated from few doses,PKN3; CATDS: 0.85080270266883096,1.1 nM
same,potency estimated from few doses,PRKCD; CATDS: 3.0969413640761199E-2,1160 nM
same,potency estimated from few doses,"PRKD3; compound concentrations: 100 nM and 1000 nM (sheet 'Samples'), CATDS: 2.8953203938898799E-2",1510 nM
Fc1ccc(-c2c(-c3ccncc3)[nH]c3cccnc23)cc1 [RO1153853-000],potency estimated from few doses,"MAPK9; compound concentrations: 100 nM and 1000 nM (sheet 'Samples'), CATDS: 7.2614011783570201E-2",541 nM
same,potency estimated from few doses,PKN3; CATDS: 0.27237296502427,55.8 nM
same,potency estimated from few doses,"PRKD3; compound concentrations: 100 nM and 1000 nM (sheet 'Samples'), CATDS: 5.1990975037574202E-2",1420 nM
CCn1c(-c2nonc2N)nc2c(C#CC(C)(C)O)nc(CN3CCCC3)cc21 [GSK1000163A],potency estimated from few doses,PKN3; CATDS: 0.30633787059967998,558 nM
CNC(=O)c1ccccc1Nc1nc(Nc2ccc(N3CCOCC3)cc2)ncc1Cl.Cl [GSK1576028A],potency estimated from few doses,MAPK9; [1],220 nM
same,potency estimated from few doses,RIOK2; [1],2140 nM
same,potency estimated from few doses,STK4; [1],675 nM
NCCNS(=O)(=O)c1ccc(-c2ccnc3[nH]ccc23)cc1 [GSK977617A],potency estimated from few doses,RIOK2; [1],1170 nM
Cc1ccc2c(-c3ccncc3)c(-c3ccc(F)cc3)nn2c1.Cl [GW461484A],potency estimated from few doses,PRKD3; [1],2110 nM
Cc1cccc2c(-c3ccncn3)c(-c3ccc(F)cc3)nn12 [GW515532X],potency estimated from few doses,PKN3; CATDS: 0.37134711180045199,663 nM
O=C1NC(=O)C(N2CCc3ccccc32)=C1c1ccccc1Cl [SB-373598],potency estimated from few doses,MARK3; [1],1280 nM
CC(C)N1CCC(n2cnc(-c3ccc(F)cc3)c2-c2ccnc(N)n2)CC1 [SB-223132],potency estimated from few doses,MARK3; [1],1770 nM
CCn1c(-c2nonc2N)nc2c(C#CC(C)(C)O)nc(OC[C@@H](N)c3ccccc3)cc21 [GSK938890A],potency estimated from few doses,LATS1; CATDS: 6.3165054409109203E-2,513 nM
same,potency estimated from few doses,PKN3; CATDS: 0.20749541918588199,23.6 nM
Cc1cccc(-c2nc(Nc3ccncc3)c3sccc3n2)n1 [GW869641X],potency estimated from few doses,PRKD3; [1],3.56 nM
